Measured values from PubChem BioAssay.
Unmarked numbers belong to inactive results. The list shows a part of the results. Activity calls are given as the source filed them.

Key:
[1] = biological target: Inward rectifier potassium channel 2 (Mus musculus) (UniProt P35561); test: mouse Kir2.1 channel blockers, retest, confirmation, cell-based, FluxOR thallium flux, duplicate (AID 2032;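 active = Primary-screen hit whose thallium flux fell at least 3 control SD below untreated wells in both duplicates, with normal baseline fluorescence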); settings: Kir2.1-expressing cells, FluxOR thallium flux fluorescence, at 10 µM; stronger effect = lower value
Chain of Inward rectifier potassium channel 2 (Mus musculus) (P35561 whole entry, looked up): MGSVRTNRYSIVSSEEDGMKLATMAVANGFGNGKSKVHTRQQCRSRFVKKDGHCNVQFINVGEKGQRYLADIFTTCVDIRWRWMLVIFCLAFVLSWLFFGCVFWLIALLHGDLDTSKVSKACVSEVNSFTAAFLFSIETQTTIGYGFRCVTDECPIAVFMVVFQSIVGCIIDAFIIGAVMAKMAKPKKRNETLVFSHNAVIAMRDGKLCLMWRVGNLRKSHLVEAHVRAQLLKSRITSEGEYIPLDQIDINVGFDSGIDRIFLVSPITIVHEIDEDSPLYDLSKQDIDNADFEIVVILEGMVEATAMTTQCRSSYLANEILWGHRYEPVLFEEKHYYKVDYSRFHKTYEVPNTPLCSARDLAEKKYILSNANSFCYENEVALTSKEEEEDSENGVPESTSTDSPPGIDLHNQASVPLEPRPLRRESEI

[2] = nonspecific thallium flux effects in parental HEK293 cells, confirmation, counter-screen for Kir2.1 inhibitor project, cell-based, FluxOR thallium flux, duplicate, single concentration (AID 2105;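 active = dye signal at least 3 control SD above or below untreated wells in both duplicates, raw fluorescence within 3, either direction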;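 as to FluxOR signal as % of negative control (100 = no effect): percent is based on the flux ratio of peak minus minimum fluorescence over baseline F0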); settings: FluxOR thallium flux fluorescence, at 10 µM; 0% = unstimulated blank wells
[3] = nonspecific thallium flux increase in parental CHO-K1, confirmation, counter-screen for KCNQ2 potentiator project, cell-based, FluxOR thallium flux, duplicate (AID 2282;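 active = signal rise of at least 3 SD above the untreated control mean, in both duplicate wells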;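 also: counter screen of KCNQ2 potentiator hits so any rise reflects channel-independent effects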); settings: parental CHO-K1 cells, FluxOR thallium flux fluorescence; at 10 µM; stronger effect = higher value; zero = vehicle mean+3SD, 100% = vehicle-minus-blank window
[4] = biological target: Potassium voltage-gated channel subfamily KQT member 1 (Homo sapiens) (UniProt P51787); test: human KCNQ1 channel potentiation off-target, confirmation, selectivity assay for KCNQ2 potentiator project, cell-based, CHO, FluxOR thallium flux (AID 2283); settings: CHO KCNQ1 stable, FluxOR thallium flux fluorescence; at 10 µM; stronger effect = higher value; beyond 3SD, as % of vehicle-control signal;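 also: 0% = vehicle mean plus 3 SD and 100% = vehicle minus unstimulated blank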
Chain of Potassium voltage-gated channel subfamily KQT member 1 (Homo sapiens) (P51787 whole entry, looked up): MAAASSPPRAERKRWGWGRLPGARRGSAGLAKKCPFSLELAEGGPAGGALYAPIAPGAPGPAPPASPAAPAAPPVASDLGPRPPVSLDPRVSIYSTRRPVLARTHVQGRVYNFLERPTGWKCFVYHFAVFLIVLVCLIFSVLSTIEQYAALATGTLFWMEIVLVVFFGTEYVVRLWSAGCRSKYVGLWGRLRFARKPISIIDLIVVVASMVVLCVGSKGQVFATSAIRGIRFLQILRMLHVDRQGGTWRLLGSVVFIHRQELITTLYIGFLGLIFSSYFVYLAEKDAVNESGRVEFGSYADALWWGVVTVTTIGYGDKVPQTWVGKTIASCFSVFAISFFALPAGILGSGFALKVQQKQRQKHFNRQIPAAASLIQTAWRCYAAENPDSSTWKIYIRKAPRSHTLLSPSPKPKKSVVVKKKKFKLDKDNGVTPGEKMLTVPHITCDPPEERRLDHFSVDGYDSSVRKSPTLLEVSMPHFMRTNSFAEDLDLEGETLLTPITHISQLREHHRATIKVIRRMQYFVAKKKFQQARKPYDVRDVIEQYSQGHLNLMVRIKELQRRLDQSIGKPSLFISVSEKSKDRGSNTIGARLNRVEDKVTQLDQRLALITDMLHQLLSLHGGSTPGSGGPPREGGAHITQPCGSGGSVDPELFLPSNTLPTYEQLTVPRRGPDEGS

[5] = biological target: Potassium voltage-gated channel subfamily KQT member 2 (Rattus norvegicus) (UniProt O88943); test: rat KCNQ2 channel potentiators, confirmation, cell-based, CHO, FluxOR thallium flux, duplicate (AID 2287;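 active = fluorescence ratio rising 3 SD or more over the vehicle control mean in both replicates, plus primary screen hit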;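 also: peak minus minimum thallium fluorescence divided by baseline after K/Tl stimulus; 0% = vehicle mean plus 3 SD and 100% = vehicle minus unstimulated blank difference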); settings: CHO-KCNQ2 cells, FluxOR thallium flux fluorescence; at 10 µM; stronger effect = higher value
[6] = biological target: Inward rectifier potassium channel 2 (Mus musculus) (UniProt P35561); test: PubChem AID 2345; settings: HEK293 Kir2.1, FluxOR thallium flux fluorescence; at 10 µM; stronger effect = higher value;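 also: 0% = vehicle mean plus 3 SD and 100% = vehicle minus no-stimulus blank window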
[7] = biological target: Potassium voltage-gated channel subfamily KQT member 2 (Rattus norvegicus) (UniProt O88943); test: potentiators of retigabine-insensitive KCNQ2 W236L, mechanism study for KCNQ2 potentiator project, cell-based, rat KCNQ2 W236L, CHO, automated patch clamp (AID 2558;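 active = current increase at least 3 SD of the untreated controls above them in both duplicate recordings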); settings: at 25 µM; outcome: automated patch clamp current
[8] = thallium flux activation in parental CHO cells, counter-screen for KCNQ1 potentiator project (AID 493006;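 active = duplicate-averaged activation above buffer control mean plus 5 SD of those controls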;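 as to activation: fluorescence ratio of max minus min over baseline after K+ and Tl+ depolarization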); settings: parental CHO-K1 cells, FluxOR thallium flux, at 10 µM; stronger effect = higher value
[9] = biological target: Potassium voltage-gated channel subfamily KQT member 1 (Homo sapiens) (UniProt P51787); test: KCNQ1 potassium channel potentiators, confirmation, FluxOR thallium flux, CHO cells, duplicates (AID 493007;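 active = potentiation averaged over duplicate wells exceeding buffer-only control mean by more than 3 SD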;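 as to outcome: cells depolarized by a potassium plus thallium sulfate stimulus after compound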;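 as to potentiation: 0% = buffer-only wells and 100% = R-L3 activator control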); settings: KCNQ1 cell line, FluxOR thallium flux fluorescence, at 10 µM; stronger effect = higher value, % of reference activator effect, buffer zero
[10] = biological target: Potassium voltage-gated channel subfamily KQT member 2 (Rattus norvegicus) (UniProt O88943); test: rat KCNQ2 channel potentiation, selectivity assay for KCNQ1 potentiator project, KCNQ2-CHO-K1 cells (AID 493009;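 active = mean duplicate potentiation above the buffer control mean plus 5 SD of buffer wells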;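 also: assay conditions were tuned for KCNQ1 rather than KCNQ2 modulators; signal is max minus min fluorescence divided by baseline after thallium stimulus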); settings: FluxOR thallium flux fluorescence, at 10 µM; stronger effect = higher value, scaled: buffer 0, activator control 100
[11] = biological target: Potassium voltage-gated channel subfamily KQT member 1 (Homo sapiens) (UniProt P51787); test: KCNQ1 channel current potentiators, confirmation, orthogonal assay for KCNQ1 potentiator project, IonWorks patch clamp, KCNQ1-CHO cells (AID 493184;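 active = current rise at least 3 SD above the untreated control mean in each of two repeat wells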); settings: automated patch clamp current, at 10 µM; stronger effect = higher value

Compound	outcome [1]	FluxOR signal as % of negative control (100 = no effect) [2]	activity increase over 3SD of controls [3] [%]	activation over 3SD threshold [4]	potentiation, less the hit threshold [5]	activity over 3SD threshold [6] [%]	outcome [7]	activation [8]	potentiation [9]	potentiation [10]	outcome [11]	outcome [2]	outcome [8]	outcome [9]	outcome [10]	current increase over 3SD of negative controls (%), stronger effect = higher value [7]
Cc1cccc(NC(=S)NC(=O)c2ccc(Br)o2)c1	inactive	170% (active)	-7	-15.7%	35.5% (active)	-35.5	inactive	204% (active)	72% (active)	272% (active)	inactive	–	–	–	–	–
CC(NC(=O)Nc1ccccc1)c1ccccc1 (stereo unspecified)	inactive	–	-4.7	-0.5%	22.8% (active)	-35.8	inactive	–	–	–	–	inactive	–	–	–	–
Cc1ccc(S(=O)(=O)N2CCN(C(=O)COC(=O)c3c(C)cc(C)cc3C)CC2)c(C)c1	inactive	–	-0.8	-20.8%	14.7% (active)	-17.6	inactive	–	–	–	–	inactive	–	–	–	–
CCc1ccc(NC(=O)C(=O)NNC(=O)c2cccs2)cc1	inactive	310% (active)	-16	85.7% (active)	26.8% (active)	-22.9	inactive	360% (active)	159% (active)	421% (active)	inactive	–	–	–	–	–
Cc1cccc(NC(=O)c2nc(S(=O)(=O)Cc3ccccc3)ncc2Cl)c1	inactive	–	-15.5	-22.3%	4% (active)	-36	inactive	–	–	–	–	inactive	–	–	–	–
CCn1c(=S)[nH]c2sc3c(c2c1=O)CCCCC3	inactive	402% (active)	-14.2	-21.6%	43.5% (active)	-16.8	inactive	516% (active)	258% (active)	530% (active)	inactive	–	–	–	–	–
COc1ccc(NC(=O)/C(Cl)=C(/Cl)S(=O)Cc2ccc(C)cc2)cn1 (stereo unspecified)	inactive	–	-1.5	-20.5%	0.8% (active)	-44.7	inactive	–	–	–	–	inactive	–	–	–	–
CCN(CC(=O)NC(=O)NCc1ccccc1)Cc1nc2ccccc2c(=O)[nH]1	inactive	–	-2.8	-14.6%	-3%	-39	inactive	–	–	–	–	inactive	–	–	–	–
CC1=C/C(=N\OS(=O)(=O)c2ccccc2)C=CC1=O	inactive	–	-13.5	-8.8%	0.8% (active)	-51.4	inactive	–	–	–	inactive	inactive	inactive	inactive	inactive	–
CSc1nnc(NC(=O)c2nc(S(=O)(=O)Cc3ccc(C)cc3)ncc2Cl)s1	inactive	–	-8.9	-21.2%	67.6% (active)	-50.4	–	–	–	–	–	inactive	–	–	–	23.1% (active)
